SMILES strings stand for the structures. Several values for one entry are separate records, joined by “and”; a condition that tells them apart may be missing. Equal entries are not always repeated. Results filed as inconclusive are left out. Where a call stands in place of a potency, no number is given. Values without a mark were called inactive. Activity calls are given as the source filed them. Calls come from the whole dose curve; as a rule, active = well fitted cell-killing curve with a large enough effect in the repeat runs (not every such curve was filed as active); inconclusive = weak or mixed curves, or effect the other way; inactive = no such curve, though single readings can be large or run the other way.
Potency is the fitted concentration of half-maximal effect.

This assay is described as follows: qHTS assay to identify small molecule antagonists of the estrogen related receptor signaling pathway with the pleiotropic PPARgamma coactivator (PGC) from Tox21 10K library - cell viability counter screen (AID 1224840). Note: nearly all actives have a fitted effect of over 40% in size. To be noted: PGC/ERR reporter cells viability, CellTiter-Fluor, 17.5 h; series mostly up to 92.4 µM. The text has this:
National Center for Advancing Translational Sciences [NCATS]
NIH Chemical Genomics Center [NCGC]
U.S. Environmental Protection Agency [EPA]
National Institutes of Environmental Health Sciences [NIEHS]
National Toxicology Program [NTP]
U.S. Food and Drug Administration [FDA]
Estrogen related receptors (ERRs), the first orphan nuclear receptors discovered, play an important role in the control of cellular energy metabolism. ERRs are required for high-energy production in response to the environmental challenges. The pleiotropic PPARgamma coactivator (PGC) is a major partner of ERR and a key regulator in energy homeostasis. Together they have been implicated in the etiology of metabolic disorders such as Type 2 diabetes and metabolic syndrome. ERR-alpha was also identified as an adverse marker for breast cancer progression; ERR-alpha-positive tumors have a poor prognosis. To screen and to identify environmental compounds that perturb the ERR and PGC/ERR signaling pathways could provide valuable information for potential therapeutic or preventive measures in the treatment of metabolic disease. To differentiate true PGC/ERR antagonists or agonist from cytotoxic substances, the assay is multiplexed with cell viability assay.
Tox21 Assay Protocol Summary:
The PGC/ERR cells were dispensed at 2,000 cells/5 ul/well in 1536-well white plates using a Multidrop dispenser. After the assay plates were incubated at a 37 C/5% CO2 incubator for 6 hours, 23 nL of compounds dissolved in DMSO, positive and negative controls or DMSO only was transferred to the assay plate by a pin tool. The plates were incubated at 37 C for 17.5 hours. 1 ul/well of CellTiter-Fluor reagent was added into the assay plates using a Flying Reagent Dispenser. After 30-minute incubation at 37 C/5% CO2, the fluorescence intensity in the plates was measured using a ViewLux plate reader.
On the technique in general: In qHTS, concentration-response curves come from the screen itself.
For the compound `O=CC(Br)(Br)Br`, the Potency was 15.3 µM (active).

As for `Nc1ccccc1C(=O)Oc1ccc2ccccc2c1`, the Potency result is “inactive”.

In the case of `CCCCCCCCCCBr`, the Potency entry was “inactive”.

As to `NNC(=O)c1ccccc1`, the Potency result is “inactive”.

Consider `CC(C)(C)c1cc([N+](=O)[O-])cc(C(C)(C)C)c1O`, for which the Potency is 13.7 µM (active).

`CCCCCCCCCCCCCN1CC(C)OC(C)C1` (stereo not given): the Potency entry was “inactive”.

Take `N#CSCSC#N`: the Potency is 55.7 µM (active) and 53.9 µM (active).

With `CC(O)C#N` (stereo not given), the Potency entry was “inactive”.

Take `Fc1ccc(Oc2ccnc3cc(Cl)cc(Cl)c23)cc1`: the Potency result is “inactive”.

As for `CN(C)C(=S)S`, the Potency was 2.15 µM (active) and 12.2 µM (active).

For `O=c1c(C2CC(c3ccc(-c4ccc(Br)cc4)cc3)Cc3ccccc32)c(O)sc2ccccc12` (stereo not given), the Potency entry is “inactive”.

Regarding `COc1ccc(/C(=C/C(=O)N2CCOCC2)c2ccc(Cl)cc2)cc1OC`, the Potency entry is “inactive”.

On to `Fc1cccc(Cl)c1CCl`, for which the Potency entry is “inactive”.

Take `C1CCC2CCCCC2C1` (stereo not given): the Potency entry was “inactive”.

Consider `CC(C)(c1ccc(O)c(-c2ccccc2)c1)c1ccc(O)c(-c2ccccc2)c1`, for which the Potency is 54.5 µM (active).

On to `Brc1c(Br)c(Br)c(Oc2c(Br)c(Br)c(Br)c(Br)c2Br)c(Br)c1Br`, for which the viability change, negative = cytotoxic is 10.1% [at 19 µM].

Regarding `O=C(CCl)C(Cl)Cl`, the Potency is 24.6 µM (active).

In the case of `CCOCn1c(-c2ccc(Cl)cc2)c(C#N)c(Br)c1C(F)(F)F`, the Potency was 5.45 µM (active).

With `CC(C)(C)C(O)C(Oc1ccc(-c2ccccc2)cc1)n1cncn1` (stereo not given), the Potency result was “inactive”.

On to `Cc1cc(N=Nc2ccccc2C)ccc1N`, for which the Potency is 38.6 µM (active) and 27.3 µM (active).

With `COC[C@H](C)N(C(=O)CCl)c1c(C)csc1C`, the Potency entry is “inactive”.

As for `CC(C)CBr`, the Potency entry was “inactive”.

Turning to `O=C(Cl)c1ccc(Cl)cc1`, the Potency result was “inactive”.

For the compound `CCCCOP(=O)(CCCC)OCCCC`, the Potency result is “inactive”.

On to `O=[N+]([O-])c1ccc2ccc3cccc4ccc1c2c34`, for which the Potency entry was “inactive”.

On to `O=S(=O)(c1ccc(Cl)cc1)c1ccc(Cl)cc1`, for which the Potency entry is “inactive”.

Regarding `CN(CCCC(O)c1cccnc1)N=O` (stereo not given), the Potency entry is “inactive”.

For the compound `Cc1cc(SCc2sc(-c3ccc(C(F)(F)F)c(F)c3)nc2C)ccc1OCC(=O)O`, the Potency entry was “inactive”.

Turning to `CCCCCCCCCCCCBr`, the Potency result is “inactive”.

As to `CCOC(=O)CC(=O)CCl`, the Potency entry was “inactive”.

Regarding `CCOP(=S)(OCC)SCS(=O)(=O)CC`, the Potency result was “inactive”.

Consider `C[CH2][Hg][N]1C(=O)C2C(C1=O)C1(Cl)C(Cl)=C(Cl)C2(Cl)C1(Cl)Cl` (stereo not given), for which the Potency is 13 µM (active).

For the compound `OC(c1ccc(Cl)cc1)(c1ccc(Cl)cc1)C(Cl)(Cl)Cl`, the Potency entry is “inactive”.

Turning to `CCCN(CCC)c1c([N+](=O)[O-])cc(S(N)(=O)=O)cc1[N+](=O)[O-]`, the Potency was 36.7 µM (active).

In the case of `[Cl][Sn]([c]1ccccc1)([c]1ccccc1)[c]1ccccc1`, the Potency is 0.82 µM (active).

With `O=[N+]([O-])c1ccc(Oc2ccc(C(F)(F)F)cc2[N+](=O)[O-])cc1`, the Potency result was “inactive”.

Consider `Nc1ccc(Sc2ccc(N)cc2)cc1`, for which the Potency entry is “inactive”.

For `Cc1cccc(OP(=O)(Oc2cccc(C)c2)Oc2cccc(C)c2)c1`, the Potency result was “inactive”.

For the compound `CC(C)OC(=O)C(O)(c1ccc(Cl)cc1)c1ccc(Cl)cc1`, the Potency result was “inactive”.

As for `CC(C)[C@H](C(=O)O[C@H](C#N)c1cccc(Oc2ccccc2)c1)c1ccc(Cl)cc1`, the Potency result is “inactive”.

Values taken from PubChem BioAssay (Tox21).
